Screens from PubChem BioAssay.
Rows were chosen to be rich in hits. Some 7.3% of all compounds tested hit in one or more screens of this group.
Rab9 promoter act = activators of Rab9 promoter; Potency, µM (series often up to 9.22 µM), inactives show at the top dose activation, negative = inhibition, usual class: activators; Huh7 Rab9 promoter-luciferase reporter, luminescence, 24 h; 320,000 tested, 2.8% active; AID 485297; also: % of control where 0% means no effect; nearly all actives have a fitted effect of over 60% in size
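Steps: seed 1500 Huh7 Rab9-luc cells per well, rest 2 h at 37 °C; add compound in DMSO; incubate 24 h; add luciferase reagent, 10 min ambient; read luminescence.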
NPC1 prom act = activates the NPC1 promoter | 320,000 tested, 2.4% active | Huh7 NPC1 promoter luciferase reporter, 24 h | Potency, µM (highest dose often 9.22 µM), for inactives: at the highest dose activation, usual class: activators; also: % of control where 0% means no effect; nearly all actives have a fitted effect of over 60% in size
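Cells: Huh7 expressing luciferase under the NPC1 promoter, 1500/well. Seeded 2 h, compound added, incubated 24 h at 37 °C. Luciferase reagent, 10 min ambient, then luminescence.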
Luc counter = blocks Kinase-Glo luciferase, a counter-screen artifact. Q27757. Kinase-Glo luciferase, ATP luminescence, 8 min. Potency, µM (titrated, usually from 38.3 µM), for inactives: at the highest dose activity change, negative = inhibition, hits mostly inhibitors. 200,000 tested, 0.28% active. AID 1379; also: % is scaled to controls: 0 for no effect and ±100 for the full control effect; nearly all actives have a fitted effect of over 60% in size
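Light output from Kinase-Glo luciferase with luciferin and 10 uM ATP in 50 mM imidazole pH 7.2, KCl, MgCl2, Tween 20, BSA; compound pin-delivered, 8-min ambient incubation, then luminescence read.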
FLuc modulator = firefly luciferase modulation, counter-screen for miR-21 project | P08659 | purified FLuc, Km substrates, luminescence inhibition | Potency, µM (titrated, usually from 57.5 µM), without a hit: at the highest dose activity change, negative = inhibition, usual class: inhibitors | 360,000 tested, 6.9% active | AID 588342;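 also: plate controls were vehicle for no effect and reference inhibitor for full effect; nearly all actives have a fitted effect of over 55% in size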
Target sequence (P08659 whole entry, looked up): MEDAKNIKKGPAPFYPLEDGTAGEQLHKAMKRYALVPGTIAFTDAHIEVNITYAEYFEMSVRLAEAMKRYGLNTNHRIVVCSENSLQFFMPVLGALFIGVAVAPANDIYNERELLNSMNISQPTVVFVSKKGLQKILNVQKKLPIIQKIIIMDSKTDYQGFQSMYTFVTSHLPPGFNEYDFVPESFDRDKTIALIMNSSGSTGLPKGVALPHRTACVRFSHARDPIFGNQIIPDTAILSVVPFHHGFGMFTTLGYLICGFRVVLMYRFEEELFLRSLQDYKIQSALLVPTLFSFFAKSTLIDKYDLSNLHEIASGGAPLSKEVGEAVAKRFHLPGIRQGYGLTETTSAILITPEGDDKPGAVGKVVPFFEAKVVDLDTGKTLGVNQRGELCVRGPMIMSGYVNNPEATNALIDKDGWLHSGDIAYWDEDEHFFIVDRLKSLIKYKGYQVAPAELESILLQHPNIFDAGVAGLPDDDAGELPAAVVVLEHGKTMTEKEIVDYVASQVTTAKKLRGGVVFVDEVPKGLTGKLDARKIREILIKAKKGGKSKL
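Purified P. pyralis luciferase (10nM final) with 10uM D-luciferin and 10uM ATP (Km levels) in 50mM Tris acetate pH 7.5, 10mM Mg acetate, 0.01% Tween-20, 0.05% BSA; qHTS 6-point titration, ~60 µM downward; luminescence read.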
SMN2 splice enh = enhancers of SMN2 splice variant expression. HEK293 SMN2-luciferase splicing reporter, luminescence, 30-36 h. Potency, µM (top dose mostly 46.1 µM), for inactives: at the top dose activity change, positive = activation, actives largely listed as activators. 210,000 tested, 2.8% active; also: % of control where 0% means no effect; nearly all actives have a fitted effect of over 55% in size
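HEK293 cells carry an SMN2 […]–luciferase reporter in which exon 7 inclusion puts luciferase in frame. Cells were plated 10-12 h before compound addition, then incubated 30-36 h at 37C. ONE-Glo luminescence was read; sodium butyrate at 4.5 mM final served as control.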
ELG1 genotoxic = genotoxicity induction in ELG1-luciferase HEK293T cells. HEK293T ELG1-luciferase reporter, luminescence, 16 h. Potency, µM (doses to about 46 µM), without a hit: at the highest dose activity change, positive = activation, hits mostly activators. 330,000 tested, 1.3% active; also: % of control where 0% means no effect; nearly all actives have a fitted effect of over 60% in size
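After overnight (16 hr) compound treatment at 37 °C, ELG1-luciferase HEK293T cells were lysed with ONE-Glo; luminescence quantified 30 min later at room temperature.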
* marks the source's active call; other numbers are inactive results; ? = inconclusive; . = no result shown; [ ] = another dose, or the depositor's remark. Calls follow the shape of the dose curve; as a rule, active = well fitted curve in the direction sought with a large enough effect; inconclusive = small, poorly fitted or top-dose-only effect, or another doubt; inactive = no such curve, though single readings can be large; an effect the other way counts as inactive or inconclusive. Potency is read from the fitted curve at half-maximal effect.

SMILES	Rab9 promoter act	NPC1 prom act	Luc counter	FLuc modulator	SMN2 splice enh	ELG1 genotoxic
O=C(NNC(=O)c1cccc(-n2cnnn2)c1)c1ccccc1	-1%	-2%	-3%	1%	-3%	15%
O=C(NCc1ccco1)c1nc2ccccc2s1	19%	3%	-3%	?	?	?
COc1ccccc1Nc1nc(-c2cccnc2)cs1	?	?	.	13µM*	.	10%
Cc1ccccc1NC(=O)c1ccc(-c2ccc(Cl)cc2Cl)o1	19%	9%	0%	8.5µM*	0%	7%
Cc1ccc(S(=O)(=O)N2CCC(C(=O)N3CCC3)CC2)cc1	3.2µM*	2.2µM*	.	9.5µM*	.	18%
CC(=O)c1ccc(NC(=O)c2noc3c2CCCCC3)cc1	2µM*	1.1µM*	-1%	7.6µM*	8.9µM*	2.9µM*
Cc1ccc(S(=O)(=O)n2nc(-c3ccco3)nc2SCc2ccccc2)cc1	22%	18%	8%	24µM*	16µM*	15%
Cc1ccc(O)c(NC(=S)NC(=O)C(C)C)c1	11%	12%	.	-20%	.	14%
O=C(COc1ccccc1Cl)Nc1nc(-c2cccs2)cs1	1%	-2%	7%	17µM*	-3%	-1%
Cc1ccc(-c2nc(-c3ccncc3)no2)cc1	1µM*	0.89µM*	.	1.7µM*	.	3.7µM*
Cc1ccc(-n2c(C)cc(/C=N/NC(=O)c3ccncc3)c2C)cc1	4%	1%	-6%	5.4µM*	-27%	?
CC(C)(C)NC(=O)C(=O)N/N=C/c1cccs1	1.8µM*	?	-5%	15µM*	?	?
CC(=O)Nc1cc(C(=O)NCc2ccc(F)cc2)ccc1Sc1ccc(C)cc1	.	.	.	-1%	.	.
CCCS(=O)(=O)N1CCC(C(=O)NCCOC)CC1	.	.	.	0%	.	.
COc1cc(OC)c(NC(=O)CSC2=Nc3ccccc3N=C(c3ccc(F)cc3)C2)cc1Cl	.	.	.	0%	.	.
CC(=O)Nc1ccc(-c2cc(C(=O)O)c3cc4ccccc4cc3n2)cc1	.	.	-8%[7.66 µM]	.	0%[9.22 µM]	.
O=C(c1ccc(-c2cccc(C(F)(F)F)c2)o1)N1CCOCC1	19%	24%	2%	?	28%	16µM*
O=C(N/N=C/C(Br)=C/c1ccccc1)c1ccncc1	2%	-2%	.	24µM*	.	12%
N#Cc1ccsc1NC(=O)COc1ccc(-c2nnco2)cc1	?	?	5%	15µM*	?	?
O=[N+]([O-])c1ccc(O)c(Nc2ncnc3ccccc23)c1	14%	?	-2%	0.54µM*	.	1%
CN1CCN(C(=O)c2cn(-c3ccccc3)nc2-c2cccs2)CC1	-2%	0%	-2%	?	8%	-5%
CN(CCC1CCCCO1)C(=O)CCc1nnc(CCCCc2ccccc2)o1 (configuration not stated)	0%	-3%	3%	?	8%	1%
COc1ccc(/C=N/Nc2ccc([N+](=O)[O-])cc2)cc1O	?	18%	.	7.6µM*	.	12µM*
Cc1cc2nc(-c3ccc(SCC(=O)Nc4nccs4)nc3)[nH]c2cc1C	2.5µM*	3.5µM*	-10%	?	?	?
COc1ccc(C(C)=O)cc1COc1ccc(F)cc1	-4%	-10%	3%	6%	-11%	-2%
O=C1NN(c2ccccc2)C(=O)/C1=C\c1coc2ccc(O)cc2c1=O	-3%	-6%	.	?	.	2%
C/C=C/c1ccc(OCC(=O)O)c(OC)c1	1%	-6%	.	3%	.	0%
